Screening data (PubChem)
The entries come from a sample that favours hits as a whole.
AMPAR-TARP mod: modulators of AMPA receptor GluA2-stargazin complexes; HEK293 GluA2+stargazin, membrane potential dye (FDSS), glutamate EC50; hits were called plate by plate, in both directions; calls only at 30 µM; actives 3.5% (n = 40,000);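 active = any of four per-well response measures lying three or more SD from its plate-wide compound average, in either direction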
GIRK2 act: Activates human GIRK2-containing potassium channels; HEK293 GIRK2/NPY4 cells, thallium flux fluorescence; P48051; 34,000 tested, under 10 active; activation (% efficacy), % for hits at 37.5 µM;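 active = primary screen hit, no activity in plain HEK293 cells, and in GIRK2-only cells above 5% efficacy rising with concentration; inactive = the rest, including fluorescent compounds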;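 also: efficacy is normalized control-subtracted fluorescence 15 s after thallium addition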
Target sequence (P48051 whole entry, looked up): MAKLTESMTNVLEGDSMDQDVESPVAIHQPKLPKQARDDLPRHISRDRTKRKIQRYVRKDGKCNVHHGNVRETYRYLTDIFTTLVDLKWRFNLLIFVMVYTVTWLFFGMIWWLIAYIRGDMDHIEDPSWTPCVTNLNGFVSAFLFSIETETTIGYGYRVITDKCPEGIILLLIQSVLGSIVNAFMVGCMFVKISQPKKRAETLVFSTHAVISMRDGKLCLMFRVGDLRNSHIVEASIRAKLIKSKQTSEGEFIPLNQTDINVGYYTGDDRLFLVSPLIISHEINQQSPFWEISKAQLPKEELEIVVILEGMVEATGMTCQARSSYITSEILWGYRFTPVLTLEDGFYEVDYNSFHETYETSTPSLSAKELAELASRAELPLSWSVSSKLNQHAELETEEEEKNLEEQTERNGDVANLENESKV
Starred values were filed as active, the others as inactive.

Results for COc1cccc2sc(N(Cc3cccnc3)C(=O)c3cc(C)nn3C)nc12 ?
AMPAR-TARP mod: inactive; GIRK2 act: inactive

How did Cn1c(=O)c2c(nc(N3CCOCC3)n2CCSc2ncccn2)n(C)c1=O do in these assays?
AMPAR-TARP mod: active

What do the screens show for `CCOC(=O)c1c(NC(=O)COc2cccc3c2CCN(Cc2ccc(Br)cc2)C3=O)sc2c1CCC2`?
AMPAR-TARP mod: active

Results for O=C(Nc1cccc(C(F)(F)F)c1)N1CCC2(CC1)NC(=O)N(Cc1ccccc1)C2=O ?
AMPAR-TARP mod: active; GIRK2 act: inactive

Results for CCOC(=O)c1ccc(-n2c(C)cn3c4c(=O)n(CCc5ccccc5)c(=O)n(C)c4nc23)cc1 ?
AMPAR-TARP mod: inactive

How did COC(=O)c1ccccc1NC1=C/C(=N/S(=O)(=O)c2ccc(F)cc2)c2ccccc2C1=O do in these assays?
AMPAR-TARP mod: active

What do the screens show for `Cn1c(=O)c2cc(C(=O)N3CCN(c4ccccc4)CC3)sc2n(C)c1=O`?
AMPAR-TARP mod: inactive

How did CCOC(=O)Cc1csc(NC(=O)CCc2c(C)nn(-c3nc(C)cc(=O)[nH]3)c2C)n1 do in these assays?
AMPAR-TARP mod: inactive; GIRK2 act: inactive

Results for O=C(NCC1(O)CCc2ccccc21)C(=O)Nc1cccc(C(F)(F)F)c1 (stereo not given) ?
AMPAR-TARP mod: inactive; GIRK2 act: inactive

What do the screens show for `N#Cc1ccc(C(=O)NCCC(O)c2cccs2)cc1` (stereo not given)?
AMPAR-TARP mod: inactive; GIRK2 act: inactive

What do the screens show for `CC(C)c1nnc(C2CCN(S(=O)(=O)c3ccc(F)cc3F)CC2)o1`?
AMPAR-TARP mod: inactive; GIRK2 act: inactive

Results for CN(C)C(CNC(=O)C(=O)Nc1ccccc1F)c1cccc2ccccc12 (stereo not given) ?
GIRK2 act: inactive

How did COc1ccccc1CC(=O)Nc1cccc(-c2ccc3nnc(-c4cccs4)n3n2)c1 do in these assays?
AMPAR-TARP mod: inactive; GIRK2 act: inactive

How did O=C(Nc1ccc2c(c1)CN(C(=O)c1cccs1)CC2)c1cnccn1 do in these assays?
AMPAR-TARP mod: active; GIRK2 act: inactive

How did O=C(c1ccc2c(c1)OCCO2)N(Cc1ccncc1)c1nc2c(F)cccc2s1 do in these assays?
AMPAR-TARP mod: inactive; GIRK2 act: inactive

Results for COc1cccc(CCNC(=O)CC2CCCCN2S(=O)(=O)c2ccccc2)c1 (stereo not given) ?
AMPAR-TARP mod: inactive

What do the screens show for `CCn1c(SCc2nc(-c3ccccc3)no2)nc2ccccc2c1=O`?
AMPAR-TARP mod: inactive

How did N#Cc1nc(-c2ccc(S(=O)(=O)N3CCCCCC3)cc2)oc1NCCCn1ccnc1 do in these assays?
AMPAR-TARP mod: active; GIRK2 act: inactive

Results for COc1ccc(NC(=O)C(=O)NCC(c2cccs2)N(C)C)cc1OC (stereo not given) ?
AMPAR-TARP mod: inactive; GIRK2 act: inactive

What do the screens show for `COc1cc(C(=O)Nc2nnc(-c3ccc(C)cc3C)o2)cc(OC)c1OC`?
AMPAR-TARP mod: inactive

What do the screens show for `COc1ccc(-c2csc(-n3nc(C)cc3NC(=O)c3ccc(Br)o3)n2)cc1OC`?
AMPAR-TARP mod: inactive; GIRK2 act: inactive

Results for COc1cc(C)c(C)cc1S(=O)(=O)N(Cc1ccsc1)Cc1ccccn1 ?
GIRK2 act: inactive

How did O=C(C1CCCC1)N1CCc2ccc(NS(=O)(=O)Cc3ccccc3)cc21 do in these assays?
AMPAR-TARP mod: active; GIRK2 act: inactive

How did O=C(NCC1CCN(C(=O)COc2ccccc2)CC1)Nc1cccc(C(F)(F)F)c1 do in these assays?
AMPAR-TARP mod: active; GIRK2 act: inactive

Results for O=C(NCC1(O)CCCC1)Nc1c(F)cccc1F ?
AMPAR-TARP mod: inactive; GIRK2 act: inactive

Results for CCCS(=O)(=O)N1CCN(c2ccc3nnc(C4CC4)n3n2)CC1 ?
AMPAR-TARP mod: inactive; GIRK2 act: inactive

Results for COc1ccc(CNC(=O)NCC#CCN2CCCCC2)cc1OC ?
AMPAR-TARP mod: inactive

Results for Cc1ccc(-n2nc3c(c2-n2cccc2)CN(C(=O)c2cnccn2)C3)cc1C ?
AMPAR-TARP mod: inactive; GIRK2 act: 100%*

What do the screens show for `COc1ccc(C(=O)Nc2nnc(-c3cc(C)nn3C)o2)cc1OC`?
GIRK2 act: inactive

How did CSc1ccccc1C(=O)NCC1CCN(C(=O)c2ccccc2F)CC1 do in these assays?
AMPAR-TARP mod: inactive; GIRK2 act: inactive

How did CCc1ccccc1-n1c(C)cn2c3c(=O)n(CCN4CCOCC4)c(=O)n(C)c3nc12 do in these assays?
AMPAR-TARP mod: inactive

What do the screens show for `CCOC(=O)COc1ccc2c(c1)O/C(=C\c1cc(OC)c(OC)c(OC)c1)C2=O`?
AMPAR-TARP mod: inactive

How did COc1cc(C2NC(=O)NC(O)(C(F)(F)F)C2C(C)=O)ccc1OCc1ccccc1 (stereo not given) do in these assays?
AMPAR-TARP mod: active

What do the screens show for `O=S(=O)(c1c(F)cccc1F)N(Cc1ccccn1)Cc1ccco1`?
GIRK2 act: inactive

Results for O=c1nc(SCc2ccc([N+](=O)[O-])cc2)c2c(n1CC1CCCO1)CCC2 (stereo not given) ?
AMPAR-TARP mod: inactive; GIRK2 act: inactive

What do the screens show for `C=CCN1CC(c2nc3ccccc3n2Cc2cccc(C)c2)CC1=O` (stereo not given)?
AMPAR-TARP mod: active

What do the screens show for `CN(C)c1ccc(N2CCN(C(=O)c3ccc(S(N)(=O)=O)cc3)CC2)nn1`?
AMPAR-TARP mod: active; GIRK2 act: inactive

Results for COc1ccc(C)c2sc(N(CCN3CCOCC3)C(=O)c3ccc(C)cc3)nc12 ?
AMPAR-TARP mod: inactive

How did CC(=O)Cc1nsc(NC(=O)c2oc3ccc(C)cc3c2C)n1 do in these assays?
AMPAR-TARP mod: inactive

Results for Cc1cc(-c2nnc(NC(=O)/C=C/c3ccccc3)o2)nn1C ?
AMPAR-TARP mod: inactive; GIRK2 act: inactive

Results for COc1ccc(S(=O)(=O)Nc2nc(C(=O)Nc3ccc(Cl)cc3)cs2)cc1 ?
AMPAR-TARP mod: inactive; GIRK2 act: inactive

Results for Cc1cccc(Cn2c(C3CC(=O)N(Cc4ccccc4)C3)nc3ccccc32)c1 (stereo not given) ?
AMPAR-TARP mod: active

Results for CCNc1cc(C)nc(NCCNC(C)=O)n1 ?
GIRK2 act: inactive

What do the screens show for `O=C(Nc1cccnc1)c1ccc(S(=O)(=O)NCc2cccs2)o1`?
AMPAR-TARP mod: inactive; GIRK2 act: inactive

What do the screens show for `O=S(=O)(NCC(O)c1ccsc1)c1ccc(F)c(Cl)c1` (stereo not given)?
AMPAR-TARP mod: inactive; GIRK2 act: inactive

Results for CCCC(=O)NCCOc1ccc2nnc(-c3ccc(OC)c(OC)c3)n2n1 ?
AMPAR-TARP mod: active; GIRK2 act: inactive

Results for CC(C)c1nnc(C2CCN(S(=O)(=O)c3cccnc3)CC2)o1 ?
AMPAR-TARP mod: inactive; GIRK2 act: inactive

What do the screens show for `Cc1ccc(C(=O)N2CCCc3ccccc32)cc1S(=O)(=O)N1CCOCC1`?
AMPAR-TARP mod: active

Results for O=C(c1ccc([N+](=O)[O-])cc1)N(Cc1ccncc1)c1nc2ccc(F)cc2s1 ?
AMPAR-TARP mod: active; GIRK2 act: inactive

Results for CN(C)c1ccc(C(=O)Nc2nnc(-c3cccs3)o2)cc1 ?
AMPAR-TARP mod: active
